Test results published in PubChem BioAssay AID624297 (National Center for Advancing Translational Sciences (NCATS), 2012).
The whole screen tested about 340,000 compounds, of which about 6,200 (1.8%) were called active. Roughly 10% stayed inconclusive and do not appear here. The sample holds actives, similar compounds and a random draw of the others, so the mix is not that of the screen. The call rests on the fitted dose curve; in most records, active means well fitted activation curve with a large enough effect; inconclusive means small, poorly fitted or top-dose-only effect; inactive means no such curve, though single readings can be large or run the other way.

Assay: A quantitative high throughput screen for small molecules that induce DNA re-replication in SW480 colon adenocarcinoma cells. Further: nearly all actives have a fitted effect of over 55% in size. On re-replication activation: % of control where 0% means no effect.
Settings: Hoechst DNA content imaging, 48 h; series mostly up to 46.1 µM; re-replication activation: at the top concentration
Outline: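 Quantitative HTS format with DMSO vehicle controls; 48 hr drug incubation at 37 C, then 40 min Hoechst staining and scanning imager measurement at 405 nm excitation.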
Potency means the concentration at half of the fitted maximal effect.

re-replication activation, inactive:
O=C(NCCCN1CCOCC1)c1cn(-c2ccccc2)nc1-c1ccc(F)cc1 -5.03%
Cc1ccc(OCC(=O)Nc2ccc(N3CCN(C(=O)c4ccco4)CC3)cc2)c(C)c1 -23.1%
O=C(Nc1ccc(N2CCOCC2)cc1)c1cccc(S(=O)(=O)N2CCOCC2)c1 3.61%
O=C(COC(=O)c1ccc(O)cc1O)c1ccc2c(c1)OCCO2 -1.61%
C=CC[C@@H](Cc1ccc(F)cc1)C(=O)OC[C@H]1CCCN1C(=O)[C@H](CC=C)CC(=O)N(CCO)Cc1ccccc1 0.701%
O=C(COC(=O)c1ccc(Br)o1)NC12CC3CC(CC(C3)C1)C2 -5.15%
COc1ccc(-c2nc3cnccn3c2NC(C)(C)CC(C)(C)C)cc1O 4.42%
O=C(Nc1cccc(S(=O)(=O)N2CCCC2)c1)c1cncc(Br)c1 -1.35%
C#CCOCCOCCOCCNc1nc(N2CCN(C(=O)[C@H](CCCN=C(N)N)n3cc(C(N)[C@@H](C)CC)nn3)CC2)nc(N2CCN(C(=O)[C@H](CO)n3cc([C@@H](N)C(C)C)nn3)CC2)n1 (stereo not given in full) -3.08%
O=C(COC(=O)c1ccncc1)Nc1ccc2c(c1)OCO2 -2.98%
CC1=C(C)CC(C(=O)NNC(=O)c2ccccc2O)C(C(=O)O)C1 (stereo not given) 2.89%
CCOc1ccccc1NC(=O)Cc1cccs1 -0.185%
CC(=O)Nc1ccc(NC(=O)COC(=O)C2CCC(C(C)(C)C)CC2)cc1 (stereo not given) -11.3%
Cc1ccc(-c2cc(=O)c3ccc(Cl)cc3[nH]2)cc1 -0.0496%
COC(=O)c1c(NC(C)=O)sc(C(=O)Nc2ccccc2OC)c1C -22.9%
CNC(=O)COC(=O)c1cc(-c2ccc(OC)cc2)nc2ccccc12 -4.03%
c1ccc2c(c1)OC1OC2Oc2ccccc21 -5.45%
CCC(=O)Nc1sc(C(=O)N2CCCCC2)c(C)c1C#N 4.2%
COc1ccc(/C=C2\SC(=S)N(CCC(=O)Nc3ccccn3)C2=O)cc1OC -27.7%
C=CCC[C@@H](Cc1ccc(F)cc1)C(=O)OC[C@@H](C)NC(=O)[C@H](CC=C)CC(=O)N(CCO)Cc1ccccc1 -0.963%
COc1ccccc1-c1cc(C(=O)NCCCn2ccnc2)no1 -8.25%
NS(=O)(=O)c1cccc(NC(=O)COC(=O)c2cc([N+](=O)[O-])ccc2N2CCCC2)c1 -5.61%
O=S1(=O)CSCS(=O)(=O)C1 -1.95%
CSc1ncccc1C(=O)Nc1cccc(S(=O)(=O)N2CCOCC2)c1 -8.98%
COc1ccc(NC(=O)CSc2nc3ccccc3c(=O)n2C)cc1 -4.2%
COc1cc(/C=C2\CCCc3c2nc2ccccc2c3C(=O)O)cc(Cl)c1O -2.95%
CC(Sc1nncn1C)C(=O)NCCC1=CCCCC1 (stereo not given) -0.473%
CCCC(=O)C1CCN(Cc2ccccc2)CC1 -3.22%
O=C(NCCN1CCOCC1)c1ccc(/C=C2\Sc3ccccc3N(Cc3ccc(F)cc3)C2=O)cc1 662%
CCOc1ccc(NC(=O)Nc2cc(C)ccc2OC)cc1 1.93%
Cc1nnc(N/N=C/C2CC=CCC2)[nH]c1=O (stereo not given) -14%
COc1ccc(CNC(=O)C[C@H]2C[C@H](C(=O)N3CCOCC3)[C@@]3(CCC4CCCC4)c4[nH]c5ccc(Cl)cc5c4CCN3C2=O)cc1OC 25.9%
Cc1noc(C)c1S(=O)(=O)N(C)C[C@H]1Oc2ccc(NC(=O)C3CC3)cc2C(=O)N([C@H](C)CO)C[C@@H]1C -7.8%
CCC(C)c1ccc(NC(=O)COC(=O)C2CCCC2)cc1 (stereo not given) -0.977%
CCOC(=O)C1=C(C)Nc2nc3ccccc3n2C1c1cccs1 (stereo not given) -4.46%
O=C1C[C@@H]2c3c(cccc3CN1Cc1ccccc1)C[C@@H](O)[C@H]2O -3%
Cc1ccc(CN(C)CC(=O)Nc2cccc([N+](=O)[O-])c2)o1 3.11%
CCc1nc(C)cn1S(=O)(=O)c1cc(OC)c(C)cc1C -6.97%
Cc1cccc(OCC(=O)OCC(=O)Nc2ccc(Cl)cn2)c1 1.42%
CC/C(=C\c1ccc(Cl)cc1)c1ccncc1 -2.36%
CC(C)c1cc(N=O)cc(C(C)C)c1O 7.87%
Cn1ncc(Br)c1C(=O)NCc1cccs1 -6.4%
Cc1c(NS(=O)(=O)c2cccc(C(=O)Nc3ccc(SC(F)F)cc3)c2)c(=O)n(-c2ccccc2)n1C 4.95%
c1ccc(-n2nnnc2-c2cccnc2)cc1 -6.03%
CN(C)C(=O)CCc1ccc2c3c([nH]c2c1)[C@]1(CCc2ccccc2)[C@@H](C(=O)N2CCCCC2)C[C@H](CC(=O)NCCC2=CCCCC2)C(=O)N1CC3 -0.29%
COc1ccc(CCNC(=O)c2ccc(NC(=O)CC3SC(N4CCCCC4)=NC3=O)cc2)cc1OC (stereo not given) -35%
COc1ccc(CNC2CCCCC2)cc1 -14.2%
CCN(C[C@H]1N[C@@](Cc2ccccc2)(C(=O)OC)[C@H]2C(=O)N(Cc3ccccc3)C(=O)[C@@H]12)C(=O)c1ccc(C)cc1 6.19%
O=C(Nc1ccccc1Cl)Nc1cccc2cccnc12 -32.8%
Cc1ccc(SCC(=O)N2CCN(c3ccc(F)cc3)CC2)cc1 2.77% [at 1.84 µM]
CCn1c(C(O)c2cc(OC)ccc2OC)nc2ccccc21 (stereo not given) -0.993%
O=c1oc2ccccc2c(=O)c2ccccc12 -5.45%
CCOC(=O)C(C)n1cnc2c(nnn2-c2cccc(OC)c2)c1=O (stereo not given) -20%
O=C(O)c1cccc(N2C(=O)Nc3ccccc3N2O)c1 -10.1%
O=C(CNC(=O)c1ccccc1F)OCC(=O)c1c[nH]c2ccccc12 -0.0394%
CCc1ccc(NC(=O)Cn2nnc(C(=O)NCc3ccc(OC)cc3)c2N)cc1 -17.6%
Cn1nc(-c2ccccc2)c(CO)c1Sc1ccccc1 -5.91%
Cc1nc2ccc(N)nc2nc1C -4.85%
Cc1ccc(C(=O)NC(=S)NCCN2CCOCC2)cc1 0.443%
COc1ccc(O)c(C=Nc2cc(C)on2)c1 24.5%
O=C(N[C@H]1C/C=C\C(c2cccc(F)c2)N(Cc2ccccc2)C(=O)C1)OCC1c2ccccc2-c2ccccc21 (stereo not given in full) 2.59%
COc1ccc(/C=C/C(=O)OCC(=O)NC2CCCCCC2)cc1OC -8.91%
COc1cc(OC)cc(-c2c(C#Cc3ccsc3)c3cc(-c4ccc(SC)cc4)ccc3n2C)c1 12%
O=C1c2cccc3cc(Br)cc(c23)C(=O)N1Nc1ccccc1 -1.37% [at 9.22 µM]
COc1ccc(C(=O)COC(=O)CN2C(=O)C3CC=CCC3C2=O)c(OC)c1 (stereo not given) 2.53%
COc1ccccc1N1CCN(C(=O)c2ccc(Cl)c(S(=O)(=O)N3CCCC3)c2)CC1 3.04%
O=C1NC[C@@H](c2ccccc2)OC(=O)[C@H](Cc2ccc(F)cc2)CC/C=C/C[C@H]1CC(=O)N(CCO)Cc1ccccc1 17.4%
COc1ccc(CCOC2OC(CO)C(OC(=O)/C=C/c3ccc(O)c(OC)c3)C(O[C@H]3O[C@@H](C)[C@H](O)[C@@H](O)[C@H]3O)C2O)cc1O (stereo not given in full) -2.6%
COc1cc(OC)cc(-c2c(C#Cc3ccsc3)c3cc(-c4ccc(OC)cc4F)ccc3n2C)c1 23.7%
COC(=O)c1ccc(CSc2nc3ccccc3c(=O)n2-c2cccc(OC)c2)o1 -0.0715%
Cc1ccc(S(=O)(=O)N(C)C2(C)CCS(=O)(=O)C2)cc1 (stereo not given) -6.3%
Cc1noc(C)c1NC(=O)Nc1cccc2c1O[C@H](CN(C)S(=O)(=O)c1c(C)noc1C)[C@@H](C)CN([C@H](C)CO)C2=O 5.61%
CCCCC[C@@H]1C=C(C(=O)O)[C@H](c2ccc(C#N)cc2)N1S(=O)(=O)c1ccc(C)cc1 -62.7%
CC1CC(C)CN(CC(=O)N2c3ccccc3CCc3ccccc32)C1 (stereo not given) 3.05%
Cc1ccc(C(=O)NCC(c2cccs2)N(C)C)cc1S(=O)(=O)N1CCOCC1 (stereo not given) 2.33%
CN1C(=O)c2ccc(NC(=O)c3c(F)c(F)c(F)c(F)c3F)cc2C1=O -4.95%
COC(=O)C1=C(C)N(C)C(=S)NC1c1ccccc1 (stereo not given) 4.94%
COc1cc(C(=O)OCC(=O)NC23CC4CC(CC(C4)C2)C3)cc(OC)c1OC -125%
COc1ccc(-c2c(-c3ccc(OC)cc3O)nc(C)nc2C(F)(F)F)cc1 -1.41%
CCOC(=O)c1sc(NC(=O)CSc2nc(C)cc(C(F)(F)F)n2)c(C#N)c1C 11.7%
CN(C(=O)c1cccc(NC(=O)Cc2ccc(NC(=O)C3CCCN(C(=O)C4CCCC4)C3)cc2)c1)C1CCC1 (stereo not given) -19.7% [at 9.22 µM]

Potency, active:
CCOc1ccc(-n2c(O)c(/C=N/c3ccnn3Cc3ccncc3)c3ccccc3c2=O)cc1 20.6 µM
COc1ccc(/C=N/NC(=O)C(C)N(c2ccc(OC)cc2)S(C)(=O)=O)cc1 (stereo not given) 18.4 µM
CCN(CC)c1ccc(/C=N/Nc2nc(C)cc(C)n2)c(O)c1 8.2 µM
COc1cc(OC)c2c(-c3cccc(-c4cccc(N)c4)c3)cc(=O)oc2c1 3.66 µM
Cc1nnc(NC(=O)CSc2nccn2-c2cccc(C)c2C)s1 8.2 µM
CCOc1ccccc1NC(=O)Cn1nnc(C(=O)NCc2cccs2)c1N 0.146 µM
O=C(NN=Cc1ccccc1O)NN=Cc1ccccc1O 16.4 µM
CCCCCCOc1ccc(OC(=O)c2cccnc2)cc1 8.2 µM
C/[N+]([O-])=C\c1ccc([N+](=O)[O-])o1 14.6 µM
Cc1ccc(C2=Nc3c(ccc4ccccc34)C(c3ccncc3)=NN2)cc1 18.4 µM
Cc1ccc(/C=N/NC(=S)Nc2cccc(S(=O)(=O)N(C)C)c2)o1 23.1 µM
O=C(NCc1ccc2c(c1)OCO2)c1cc([N+](=O)[O-])ccc1N1CCOCC1 7.31 µM
CCCCCCCCCCOC(=O)Cn1c(COc2ccc(C)cc2)[n+](C)c2ccccc21 20.6 µM
CCOC(=O)c1cc2c(=O)n3ccccc3nc2n(CC(C)C)c1=NC(=O)c1c(-c2c(F)cccc2Cl)noc1C 13 µM
CC1CCCCC1NC(=O)/C(C#N)=C/C=C/c1ccccc1[N+](=O)[O-] (stereo not given) 6.51 µM
CC1=C(C)CC(C(=O)NNC(=O)c2csc3c2CCC(C(C)(C)C)C3)C(C(=O)O)C1 (stereo not given) 29.1 µM
CC1C(C)N(C(=O)CCl)c2ccccc2N1C(=O)CCl (stereo not given) 5.17 µM
O=C1OCCN1C(=O)[C@H]1[C@H](c2ccc(F)cc2)C(c2ccccc2)=NN1c1ccc(Br)cc1 9.2 µM
N#Cc1c(-c2ccc(F)cc2)cc(C2CC2)nc1SCC(=O)c1cccs1 11.6 µM
